Experimental data as given in publication PMC5540273 (PLoS ONE, 2017).

Tests used:
Details in all cases: concentration: 1 μM, replicates: in singlicate; n = 1
MARK3 = system: MARK3
MARK4 = system: MARK4
MAST1 = system: MAST1
MEK1 = system: T1, MEK1
T1 construct: gene MAP2K1

MEK2 = system: T2, MEK2
T2 construct: gene MAP2K2

MEK3 = system: T3, MEK3
T3 construct: gene MAP2K3

MEK4 = system: T4, MEK4
T4 construct: gene MAP2K4

MEK5 = system: T5, MEK5
T5 construct: gene MAP2K5

MEK6 = system: T6, MEK6
T6 construct: gene MAP2K6

MELK = system: MELK
MERTK = system: MERTK
MET = system: MET
MINK = system: T7, MINK
T7 construct: gene MINK1

MKK7 = system: MKK7
MKNK1 = system: MKNK1
MKNK2 = system: MKNK2
MLCK = system: T8, MLCK
T8 construct: gene MYLK3

MLK1 = system: T9, MLK1
T9 construct: gene MAP3K9

MLK2 = system: MLK2
MLK3 = system: MLK3
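Further: KINOMEscan kinase panel screen.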

NC(=O)c1sc(-n2cnc3ccccc32)cc1OCc1ccccc1F [GSK1024306]
%Inh (MARK3): 0% | %Inh (MARK4): 1% | %Inh (MAST1): 11% | %Inh (MEK1): 0% | %Inh (MEK2): 0% | %Inh (MEK3): 0% | %Inh (MEK4): 20% | %Inh (MEK5): 69% | %Inh (MEK6): 0% | %Inh (MELK): 23% | %Inh (MERTK): 32% | %Inh (MET): 20% | %Inh (MINK): 1% | %Inh (MKK7): 0% | %Inh (MKNK1): 10% | %Inh (MKNK2): 0% | %Inh (MLCK): 0% | %Inh (MLK1): 9% | %Inh (MLK2): 0% | %Inh (MLK3): 7%

Fc1cccc(COc2ccc(Nc3ncnc4sc(-c5ccc[nH]5)cc34)cc2Cl)c1 [GW707818]
%Inh (MARK3): 13% | %Inh (MARK4): 14% | %Inh (MAST1): 1% | %Inh (MEK1): 0% | %Inh (MEK2): 0% | %Inh (MEK3): 0% | %Inh (MEK4): 2% | %Inh (MEK5): 27% | %Inh (MEK6): 0% | %Inh (MELK): 13% | %Inh (MERTK): 10% | %Inh (MET): 0% | %Inh (MINK): 16% | %Inh (MKK7): 8% | %Inh (MKNK1): 12% | %Inh (MKNK2): 2% | %Inh (MLCK): 0% | %Inh (MLK1): 7% | %Inh (MLK2): 0% | %Inh (MLK3): 2%

O=C(Nc1ccccc1F)NC1CCN(c2ccnc(Nc3ccc(F)cc3)n2)C1 (centres unmarked) [GSK1379722]
%Inh (MARK3): 0% | %Inh (MARK4): 0% | %Inh (MAST1): 14% | %Inh (MEK1): 0% | %Inh (MEK2): 0% | %Inh (MEK3): 0% | %Inh (MEK4): 25% | %Inh (MEK5): 12% | %Inh (MEK6): 0% | %Inh (MELK): 0% | %Inh (MERTK): 6% | %Inh (MET): 0% | %Inh (MINK): 0% | %Inh (MKK7): 0% | %Inh (MKNK1): 7% | %Inh (MKNK2): 23% | %Inh (MLCK): 10% | %Inh (MLK1): 0% | %Inh (MLK2): 0% | %Inh (MLK3): 9%

CCn1c(-c2ccncc2)nc2cnccc21 [SB-735216]
%Inh (MARK3): 96.1% | %Inh (MARK4): 8% | %Inh (MAST1): 37% | %Inh (MEK1): 5% | %Inh (MEK2): 11% | %Inh (MEK3): 34% | %Inh (MEK4): 7% | %Inh (MEK5): 25% | %Inh (MEK6): 0% | %Inh (MELK): 0% | %Inh (MERTK): 0% | %Inh (MET): 1% | %Inh (MINK): 19% | %Inh (MKK7): 5% | %Inh (MKNK1): 5% | %Inh (MKNK2): 33% | %Inh (MLCK): 0% | %Inh (MLK1): 8% | %Inh (MLK2): 0% | %Inh (MLK3): 0%

FC(F)(F)c1ccc(-c2cc(-c3c[nH]nc3-c3ccccn3)ccn2)cc1 [GW599550]
%Inh (MARK3): 0% | %Inh (MARK4): 2% | %Inh (MAST1): 0% | %Inh (MEK1): 5% | %Inh (MEK2): 0% | %Inh (MEK3): 0% | %Inh (MEK4): 18% | %Inh (MEK5): 8% | %Inh (MEK6): 0% | %Inh (MELK): 0% | %Inh (MERTK): 0% | %Inh (MET): 14% | %Inh (MINK): 75% | %Inh (MKK7): 0% | %Inh (MKNK1): 7% | %Inh (MKNK2): 0% | %Inh (MLCK): 7% | %Inh (MLK1): 10% | %Inh (MLK2): 0% | %Inh (MLK3): 21%

CCc1nc(-c2cccc(C)c2)c(-c2ccnc(NC(=O)c3ccccc3)c2)s1
%Inh (MARK3): 0% | %Inh (MARK4): 28% | %Inh (MAST1): 25% | %Inh (MEK1): 5% | %Inh (MEK2): 2% | %Inh (MEK3): 7% | %Inh (MEK4): 4% | %Inh (MEK5): 54% | %Inh (MEK6): 0% | %Inh (MELK): 22% | %Inh (MERTK): 3% | %Inh (MET): 2% | %Inh (MINK): 61% | %Inh (MKK7): 0% | %Inh (MKNK1): 0% | %Inh (MKNK2): 8% | %Inh (MLCK): 0% | %Inh (MLK1): 0% | %Inh (MLK2): 16% | %Inh (MLK3): 0%

Cn1cc(-c2ccc3c(c2)CCN3C(=O)Cc2cccc(C(F)(F)F)c2)c2c(N)ncnc21 [GSK2606414]
%Inh (MARK3): 0% | %Inh (MARK4): 7% | %Inh (MAST1): 0% | %Inh (MEK1): 0% | %Inh (MEK2): 0% | %Inh (MEK3): 0% | %Inh (MEK4): 22% | %Inh (MEK5): 6% | %Inh (MEK6): 0% | %Inh (MELK): 8% | %Inh (MERTK): 43% | %Inh (MET): 0% | %Inh (MINK): 0% | %Inh (MKK7): 0% | %Inh (MKNK1): 0% | %Inh (MKNK2): 1% | %Inh (MLCK): 12% | %Inh (MLK1): 0% | %Inh (MLK2): 27% | %Inh (MLK3): 8%

O=C(Nc1ccccc1)Nc1ccc(Oc2ccc3nccn3n2)cc1
%Inh (MARK3): 9% | %Inh (MARK4): 7% | %Inh (MAST1): 0% | %Inh (MEK1): 17% | %Inh (MEK2): 32% | %Inh (MEK3): 0% | %Inh (MEK4): 0% | %Inh (MEK5): 0% | %Inh (MEK6): 0% | %Inh (MELK): 10% | %Inh (MERTK): 16% | %Inh (MET): 1% | %Inh (MINK): 38% | %Inh (MKK7): 0% | %Inh (MKNK1): 14% | %Inh (MKNK2): 0% | %Inh (MLCK): 0% | %Inh (MLK1): 15% | %Inh (MLK2): 0% | %Inh (MLK3): 0%

COc1ccc(NC(=O)Nc2ccc(C)c(-c3ccc(C(=O)Nc4ccncc4)cc3)c2)cc1 [GSK1398475]
%Inh (MARK3): 0% | %Inh (MARK4): 0% | %Inh (MAST1): 0% | %Inh (MEK1): 0% | %Inh (MEK2): 0% | %Inh (MEK3): 0% | %Inh (MEK4): 18% | %Inh (MEK5): 0% | %Inh (MEK6): 0% | %Inh (MELK): 6% | %Inh (MERTK): 31% | %Inh (MET): 0% | %Inh (MINK): 5% | %Inh (MKK7): 0% | %Inh (MKNK1): 6% | %Inh (MKNK2): 0% | %Inh (MLCK): 0% | %Inh (MLK1): 0% | %Inh (MLK2): 0% | %Inh (MLK3): 0%

CN1c2ccc(-c3ccc(C(=O)NCCO)cc3)cc2-c2[nH]ncc2S1(=O)=O
%Inh (MARK3): 0% | %Inh (MARK4): 35% | %Inh (MAST1): 0% | %Inh (MEK1): 0% | %Inh (MEK2): 27% | %Inh (MEK3): 25% | %Inh (MEK4): 0% | %Inh (MEK5): 68% | %Inh (MEK6): 1% | %Inh (MELK): 32% | %Inh (MERTK): 0% | %Inh (MET): 2% | %Inh (MINK): 46% | %Inh (MKK7): 0% | %Inh (MKNK1): 0% | %Inh (MKNK2): 0% | %Inh (MLCK): 0% | %Inh (MLK1): 29% | %Inh (MLK2): 27% | %Inh (MLK3): 18%
